From PubChem
Vaccinia mCherry – vaccinia inhibition (mCherry reporter) | Vaccinia virus mCherry reporter infection, fluorescence | Potency, µM (doses to about 36.5 µM), for the others: at the top dose activity change, negative = inhibition, actives largely listed as inhibitors | 310,000 compounds, 0.63% hits | AID 720579; calls by dose curve; tested in A549 cells; also: potency is read from the fitted curve at half-maximal effect; nearly all actives have a fitted effect of over 35% in size
HCMV antiviral – blocks human cytomegalovirus replication. HFF cells, HCMV-luciferase reporter, 72 h; stronger effect = lower value. activity change, negative = inhibition, % at 57.5 µM. 410,000 compounds, 4.5% hits. AID 1259415; in the data active = activity change below about -60%; inconclusive = no clear call, values can overlap the other calls; inactive = above about -39%
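Inhibition of viral replication was scored as loss of reporter luminescence in HFFs infected with HCMV-luciferase (MOI 1 PFU/cell) for 72 h; compounds tested at 2 doses, normalized to buffer and Salinomycin controls.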
MARV entry inh – Marburg virus entry inhibition; Marburg virus pseudotyped entry inhibition, cell reporter; Potency, µM (top dose mostly 37.8 µM), without a hit: at the highest dose activity change, negative = inhibition, actives largely listed as inhibitors; 300,000 compounds, 1.8% hits; calls by dose curve; tested in HEK293 cells; also: potency is read from the fitted curve at half-maximal effect
FMDV inh – foot and mouth disease virus antiviral activity | FMDV antiviral cell-based qHTS | Potency, µM (series often up to 57.9 µM), without a hit: at the top dose activity change, negative = inhibition, actives largely listed as inhibitors | 410,000 compounds, 1.2% hits | AID 1159524; calls by dose curve; tested in HEK293T cells; also: read-out not given here; potency is read from the fitted curve at half-maximal effect; nearly all actives have a fitted effect of over 45% in size
Vaccinia Venus – inhibitors of vaccinia virus (Venus reporter) | Vaccinia virus Venus reporter expression, fluorescence | Potency, µM (top dose mostly 36.5 µM), for inactives: top-dose activity change, negative = inhibition, actives largely listed as inhibitors | 330,000 compounds, 0.46% hits | AID 720580; calls by dose curve; tested in A549 cells; also: potency is read from the fitted curve at half-maximal effect; nearly all actives have a fitted effect of over 30% in size
LASV entry inh – Lassa virus entry inhibition. Lassa virus pseudotype entry inhibition, cell reporter. Potency, µM (highest dose often 37.9 µM), without a hit: top-dose activity change, negative = inhibition, actives largely listed as inhibitors. 300,000 compounds, 1.2% hits; calls by dose curve; tested in HEK293 cells; also: potency is read from the fitted curve at half-maximal effect; nearly all actives have a fitted effect of over 50% in size
Active calls of the source: *; i = inactive; ? = inconclusive; . = no result shown; ! = repeats disagree; [ ] = another dose, or the depositor's remark. Sampled rows, rich in hits. Any-hit rate of the full collection: about 6.5%. % is scaled to controls: 0 for no effect and ±100 for the full control effect.

SMILES	Vaccinia mCherry	HCMV antiviral	MARV entry inh	FMDV inh	Vaccinia Venus	LASV entry inh
CCOC(=O)N(C)C[C@@H]1OCc2cn(nn2)CCCC(=O)N([C@H](C)CO)C[C@H]1C	.	-5.4	.	.	.	.
C[n+]1c2n(c3ccccc31)N=C(c1cc(C(C)(C)C)c(O)c(C(C)(C)C)c1)CS2	?	-100.7*	11.2µM*	14.1µM*	10µM*	?
CN(C)c1ccc(Nc2nc(N)c3ccccc3n2)cc1	?	-29.8	0.631µM*	7.08µM*	-27.0%	0.891µM*
O=C(O)c1ccc(C2NCC(c3ccccc3Cl)c3c2[nH]c2ccccc32)cc1 (stereo not given)	-0.7%	-15.9	?	-26.3%	-4.5%	21.0%
C=CC(C)(O)CC1[C@@]2(C)CCCC(C)(C)C2CC[C@]1(C)O (stereo not given in full)	.	.	.	-10.7%	.	.
O=C(COC(=O)/C=C/c1ccc(OC(F)F)cc1)NCc1cccs1	-13.2%	-64.2*	9.4%	-7.3%	-12.8%	?
Nc1cccc(-c2nc3cc(S(=O)(=O)c4ccc5oc(-c6cccc(N)c6)nc5c4)ccc3o2)c1	.	-83.3*	?	-21.6%	.	?
O=C(N/N=C\c1ccc(CNS(=O)(=O)c2ccc(Cl)cc2)o1)C(=O)Nc1ccc(Oc2ccccc2)cc1	-11.8%	-99.4*	?	3.4%	2.2%	?
COc1ccc([C@H]2NC(=O)C[C@H]2C(=O)N2CCOCC2)cc1	.	-14.6	.	.	.	.
C/C(=N/Oc1nc(C)cc(C)n1)c1ccc(Cl)cc1Cl	.	-61.1*	8.5%	?	-13.0%	-24.6%
COc1ccc2c3c(n(C)c2c1)[C@H](CO)N(C(=O)c1ccccn1)CC31CCN(C(=O)Cc2ccccc2)CC1	.	5.9	.	.	.	.
Nc1nc(Cl)cc(N2CCC(c3cc(-c4ccc(Cl)cc4Cl)n[nH]3)CC2)n1	.	-100.0*	?	?	.	?
C=CCn1c(N)cc(=O)nc1SC(C)C(=O)Nc1ccc(C(=O)OCC)cc1 (stereo not given)	-14.0%	-19.8	13.9%	0.0%	-11.3%	21.0%
Cc1cccc2sc(NNC(=O)c3cc(-c4cccs4)nc4ccccc34)nc12	?	-68.4*	-68.8%	?	-17.7%	?
CC(=O)NC(c1ccc2ccccc2c1)c1ccc2cccnc2c1O (stereo not given)	?	-98.2*	?	-12.5%	?	?
CCOC(=O)c1c(NC(=O)c2ccc(S(=O)(=O)N3CCC(C)CC3)cc2)sc2c1CCN(C)C2	-17.2%	-82.3*	.	-17.8%	?	0.3%[46.1 µM]
CCOC(=O)N1CCN(Cc2ccc(O)c3ncccc23)CC1	?	-30.7	?	-12.9%	?	?
CCOc1ccccc1N(C(=O)CNC(=O)c1ccco1)C(C(=O)NC1CCCC1)c1ccncc1 (stereo not given)	-7.7%	-61.1*	-24.9%[46.1 µM]	0.0%	-1.6%	24.3%
O=C(CCN1C(=O)/C(=C\c2ccccc2)SC1=S)N1CCCCC1	?	-67.5*	2.5%[46.1 µM]	9.7%	-6.7%	0.0%
O=C1Nc2ccccc2C(=O)N2[C@H](c3cccc(Br)c3)[C@@H]3C(=O)N(Cc4ccccc4)C(=O)[C@@H]3[C@H]12	-15.6%	-60.4*	.	-11.1%	0.0%	.
C=CCC12C=C(OC)C(=O)C(C1=O)C1c3ccccc3CC12 (stereo not given)	.	.	7.9%[14.2 µM]	.	.	?
CNC(=O)OCc1nc(SSC(C)(C)C)n(C)c1COC(=O)NC	-23.6%	-75.9*	?	35.5µM*	?	?
CC(C)c1ccc(C2NC(=S)NC3=C2C(=O)CC(C)(C)C3)cc1 (stereo not given)	-2.7%	-71.1*	18.7%	-29.5%	-21.9%	-0.6%
CCOC(=O)N1CCN(c2ncc3c(n2)CC(c2ccc(OC)c(OC)c2)CC3=O)CC1 (stereo not given)	-20.3%	-9.2	-16.6%[46.1 µM]	14.1µM*	-11.9%	-2.7%[46.1 µM]
CC(C)[C@H]1COCCS(=O)(=O)N1Cc1cccc(Cl)c1	-14.5%	-18.4	.	-8.6%	-24.1%	.
SMILES	Vaccinia mCherry	HCMV antiviral	MARV entry inh	FMDV inh	Vaccinia Venus	LASV entry inh
Cn1c(=O)oc2cc(NC(=O)CCl)ccc21	.	-105.5*	.	?	.	.
COc1cccc(-c2nc(SCc3cccc(Br)c3)n3[nH]c(=O)cc3n2)c1	-2.5%	10.5	.	-25.3%	6.1%	15.4%[46.1 µM]
Cc1ccc(NC(=O)N(Cc2cccs2)Cc2cc3cc4c(cc3[nH]c2=O)OCO4)cc1	.	17.8	-25.1%	.	.	-4.1%
CCn1c(NCc2cc(Br)ccc2NS(=O)(=O)c2ccc(C)cc2)nc2ccccc21	.	-12.4	?	3.5%	-23.9%	?
Cc1nc(Nc2ccc3c(c2)OCO3)c2oc3ccccc3c2n1	.	14.2	38.7%	23.3%	.	3.1%
C[N+]1(CC(=O)c2ccc(-c3ccccc3)cc2)CCOCC1	i	.	.	.	-10.6%	.
CC(C)Oc1ccc(CNC(=O)CCCn2c(=O)c3cccn3c3cccnc32)cc1	-16.8%	-67.7*	.	-1.1%	-11.6%	9.1%[46.1 µM]
Cc1cc(C)n(C(C[N+](=O)[O-])c2ccc(Cl)cc2)n1 (stereo not given)	-19.9%	-104.8*	-19.5%	?	-5.9%	-2.2%
CCN(CC)S(=O)(=O)c1ccc(N2CCN(c3ccccc3OC)CC2)c(N)c1	?	-80.2*	?	22.4µM*	-14.5%	?
C/C(=N\NC(=O)Cc1c[nH]c2ccccc12)c1ccc2ccccc2c1	-18.4%	81.0	?	11.6%	-20.2%	3.98µM*
CCC(=O)N1c2ccccc2CC1C(=O)NCCc1ccccc1Cl (stereo not given)	-14.3%	2.7	.	0.0%	-16.5%	3.1%[46.1 µM]
COc1ccc2c(c1)CC(NC(=O)Nc1ccc(NC(C)=O)cc1)CO2 (stereo not given)	-23.2%	4.8	.	-16.3%	-14.5%	15.4%[46.1 µM]
O=C1C2C3c4ccccc4C(c4ccccc43)[C@@H]2C(=O)N1c1cccnc1 (stereo not given in full)	-13.2%	-28.2	?	?	-3.9%	1.4%
COc1ccccc1/C=C1/SC(=S)N(CCC(=O)Nc2cccnc2)C1=O	.	-19.3	.	?	.	.
CC(C)(C)OC(=O)NS(=O)(=O)NOCc1ccccc1	-11.7%	.	.	.	0.9%	.
CCOC(=O)c1c(-c2cccs2)csc1NC(=O)CN1CC(C)OC(C)C1 (stereo not given)	-20.0%	-38.2	11.2µM*	?	-25.4%	?
Nc1ncnc2c1ncn2C1O[C@H](CO)[C@@H](O)[C@@H]1O (stereo not given in full)	-21.8%	35.3	.	-0.2%	-14.9%	.
COc1ccc(C(=O)C[n+]2cccc3cc(Cl)ccc32)cc1	-8.8%	.	.	.	78.9%	.
Cn1c(/C=N/Nc2nc3ccccc3[nH]2)nc2ccccc21	?	-83.0*	?	-23.4%	-11.5%	?
CCC(=O)N1c2ccccc2CC1C(=O)NCCN1CCN(c2cc(Cl)ccc2C)CC1 (stereo not given)	-15.3%	-1.4	.	?	-8.4%	-1.9%[46.1 µM]
CCc1ccc(C2CC(=O)N(c3cccc(C(F)(F)F)c3)C3=C2C(=O)OC3)cc1 (stereo not given)	9.8%	18.2	-21.6%[46.1 µM]	-23.8%	-1.5%	2.5%[46.1 µM]
